The source made the active and inactive calls. Unless noted, calls come from the whole dose curve; as a rule, active = well fitted curve in the direction sought with a large enough effect; inconclusive = small, poorly fitted or top-dose-only effect, or another doubt; inactive = no such curve, though single readings can be large; an effect the other way counts as inactive or inconclusive.
Key:
[1] = Cellular Toxicity (caspase-3) BJ (AID 658);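 note: cells exposed to compound for 16 hours; 0% = DMSO basal and 100% = 10 µM staurosporine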
Outline: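 Caspase-Glo 3/7 luminescence, read 1 hr after reagent at room temperature, in normal BJ fibroblasts exposed 16 hours at 37 °C. AC50 values from Hill-equation concentration-response, scaled between DMSO basal and 10 uM staurosporine as 100%.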

[2] = Cellular Toxicity (caspase-3) Mesangial (AID 660); conditions: Potency: caspase-3 activation;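 note: combined caspase 3 and 7 activity read by Caspase-Glo luminescence; cells exposed to compound for 16 h before the caspase read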; note: potency is the fitted concentration of half-maximal effect
Outline: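 Luminescent Caspase-Glo 3/7 readout (aminoluciferin substrate cleavage, 20 min RT) after 16 h compound exposure at 37 °C of normal human mesangial cells. Signal increase normalized between DMSO basal and 100 uM tamoxifen; Hill-equation AC50.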

[3] = Cellular Toxicity (caspase-3) H-4-II-E (AID 663); conditions: H-4-II-E rat hepatoma, scaled: DMSO 0%, 100 µM tamoxifen 100%; at 92.2 µM (top of the series);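 note: cells exposed to compound for 16 hr before readout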
Outline: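 Caspase 3/7 activation measured by luminescent aminoluciferin substrate cleavage after 16 hr compound treatment of H-4-II-E cells in complete medium. Increase normalized between DMSO (basal) and 100 uM tamoxifen (100%); Hill-equation AC50 from concentration-response.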

[4] = Cellular Toxicity (caspase-3) Hek293 (AID 664); conditions: HEK293 caspase-3 activation, DMSO = 0%, 100 µM tamoxifen = 100%; at 92.2 µM (top of the series);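 note: cells exposed to compound for 16 h at 37 °C before readout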
Outline: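 Luminescent Caspase-Glo 3/7 readout (aminoluciferin release) in HEK293 cells after 16 h compound treatment, 37 °C. Normalization: DMSO = basal, 100 uM tamoxifen = 100% stimulation. Concentration-response fitted with standard Hill equation for AC50.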

[5] = Cellular Toxicity (caspase-3) NIH 3T3 (AID 666);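 note: 0% = DMSO basal and 100% = 100 µM tamoxifen stimulation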
Outline: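 NIH 3T3, 1000 cells/well, 5 hr settle then 16 hr compound at 37°C; Caspase-Glo 3/7, 20 min RT, luminescence. DMSO = basal, 100 uM tamoxifen = 100%. Hill-equation AC50, qHTS.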

[6] = Cell Viability - LYMP2-004 (AID 966); note: nearly all actives have a fitted effect of over 65% in size; note: potency is the fitted concentration of half-maximal effect
Outline: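 Luminescent ATP read-out (CellTiter-Glo, 30 min RT) after 24 hr compound exposure at 37 C; 2500 lymphoblastoid cells/well, complete medium. Decrease in ATP = cytotoxicity; AC50 from standard Hill model.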

[7] = Cell Viability - LYMP2-002 (AID 977); note: potency is the fitted concentration of half-maximal effect
Outline: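 Human lymphoblastoid cells (2500/well) in complete medium were preincubated 5 hr at 37 C, then exposed to compounds for 24 hr at 37 C. Intracellular ATP was read by CellTiter-Glo luminescence; AC50 came from Hill-equation concentration-response fits.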

[8] = Cell Viability - LYMP2-006 (AID 978); note: nearly all actives have a fitted effect of over 60% in size; note: potency is the fitted concentration of half-maximal effect
Outline: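 In this cytotoxicity screen, the human lymphoblastoid line grew in complete medium with test compounds for 24 hr at 37 C. Cellular ATP served as the viability signal.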

[9] = Cell Viability - LYMP2-010 (AID 981); note: nearly all actives have a fitted effect of over 55% in size; note: potency is the fitted concentration of half-maximal effect
Outline: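 qHTS cytotoxicity, 1536-well: 2500 cells/well, 5 hr settle, 24 hr compound at 37 C, CellTiter-Glo 30 min RT, luminescence read. Decrease in ATP = toxicity; AC50 via standard Hill equation. Positive control tetraoctylammonium bromide.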

[10] = Cell Viability - LYMP2-014 (AID 983); note: nearly all actives have a fitted effect of over 50% in size; note: potency is the fitted concentration of half-maximal effect
Outline: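 2500 cells/well, 5 hr 37 C; cpd 24 hr 37 C, complete medium; CellTiter-Glo 30 min RT, luminescence; ATP loss = toxicity; AC50 via Hill eqn; tetraoctylammonium bromide positive control.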

[11] = Cell Viability - LYMP2-016 (AID 984); note: nearly all actives have a fitted effect of over 55% in size; note: potency is the fitted concentration of half-maximal effect
Outline: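 Concentration-dependent ATP depletion measured in LYMP2-016 lymphoblastoid cells, 24 h, 37 C; luciferase-based luminescent detection; Hill-equation AC50.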

[12] = Cell Viability - LYMP2-022 (AID 987); note: nearly all actives have a fitted effect of over 55% in size; note: potency is the fitted concentration of half-maximal effect
Outline: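 Luminescent ATP read-out (CellTiter-Glo, 30 min, RT) after 24 hr, 37 C compound exposure of 2500 human lymphoblastoid cells/well in complete medium. Cytotoxicity taken as concentration-dependent ATP loss; AC50 from standard Hill equation.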

[13] = Cell Viability - LYMP2-024 (AID 988); note: nearly all actives have a fitted effect of over 60% in size; note: potency is the fitted concentration of half-maximal effect
Outline: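 ATP-based luminescence (CellTiter-Glo, 30 min RT) after 24 h compound exposure at 37 C of 2500 lymphoblastoid cells/well; decrease in ATP taken as cytotoxicity. qHTS concentration-response fitted to standard Hill equation for AC50.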

[14] = target: Estrogen receptor (Homo sapiens) (UniProt P03372); test: qHTS assay for small molecule antagonists of estrogen receptor alpha signaling (AID 588513; active = well fitted curve in the direction sought with a large enough effect in the signal ratio, with a control signal flat, not every such curve was filed as active; inconclusive = small, poorly fitted or top-dose-only effect, or effect the other way, or a change in a side signal; inactive = no such curve, though single readings can be large or run the other way; the % refers to the signal ratio; note: potency is the fitted concentration of half-maximal effect)
Outline: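 Antagonist-mode qHTS in ER-alpha-UAS-bla HEK 293 cells: compound titration, 0.5nM estradiol for 18 h, CCF4 fluorescence, Hill-derived IC50.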

[15] = qHTS assay for small molecule disruptors of the mitochondrial membrane potential - 5 hr assay (AID 651755; calls by dose curve; note: nearly all actives have a fitted effect of over 40% in size; note: potency is the fitted concentration of half-maximal effect)
Outline: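 Membrane-potential dye readout: red aggregate (540 ex/590 em) versus green monomer (490 ex/535 em) fluorescence after 30 min dye loading, following 5 hr compound exposure at 37C of overnight-plated HepG2 cells.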

[16] = MultiTox-Fluor Cytotoxicity Assay - LYMP1-001 - Dead Cells (AID 946);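 note: 0% = DMSO and 100% = tetraoctylammonium bromide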
Outline: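 Seed 2500 LYMP1-001 cells/well, incubate 5 hr at 37 C; add compound, 16 hr at 37 C; add MultiTox-Fluor reagent, 60 min RT; read dead-cell fluorescence Ex/Em=485/520. Normalize to DMSO and 15 uM tetraoctylammonium bromide.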

[17] = target: Glucocorticoid receptor (Homo sapiens) (UniProt P04150); test: qHTS assay for small molecule agonists of glucocorticoid receptor signaling (AID 588532; active = well fitted curve in the direction sought with a large enough effect in the signal ratio, with a control signal flat; inconclusive = small, poorly fitted or top-dose-only effect, or a change in a side signal; inactive = no such curve, though single readings can be large or run the other way; the % refers to the signal ratio;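 note: 100% = dexamethasone at 0.1 µM and 0% = DMSO only wells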); conditions: HeLa MMTV-bla, beta-lactamase ratio, agonist, 18 h; activation: hits give high values, percent of dexamethasone control, DMSO zero
Outline: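 Quantitative HTS using CellSensor MMTV-bla HeLa cells in charcoal/dextran-treated serum; compounds tested up to 92 uM. After 18 h at 37 C, CCF4 dye reported reporter induction.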

[18] = target: Peroxisome proliferator-activated receptor alpha (Homo sapiens) (UniProt Q07869); test: qHTS assay for small molecule agonists of the peroxisome proliferator-activated receptor alpha (PPARalpha) signaling pathway (AID 651778); conditions: PathHunter PPARalpha complementation, chemiluminescence, 6 h; max response: hits give high values; note: % of control where 0% means no effect
Outline: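 Chemiluminescence from complemented enzyme reported PPARalpha activation in cells after 6 hr of compound treatment at 37 C. The detection reagent was incubated for 60 min at room temperature, and compounds were scored as agonists.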

[19] = target: Cytochrome P450 3A4 (Homo sapiens) (UniProt P08684); test: qHTS Assay for Activators of Cytochrome P450 3A4 (AID 885); note: nearly all actives have a fitted effect of over 65% in size
Outline: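 Activators are scored by enhanced luminescence from CYP3A4 conversion of luciferin-PPXE (25uM, equal to KM) to luciferin, after 60 min at RT with an NADPH-regenerating system.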

[20] = MultiTox-Fluor Cytotoxicity Assay - LYMP1-002 - Dead Cells (AID 960); note: nearly all actives have a fitted effect of over 60% in size; note: potency is the fitted concentration of half-maximal effect
Outline: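 Readout: fluorescence at 485/520 from cell-impermeant bis-AAF-R110 cleaved by proteases leaking from damaged cells. LYMP1-002 lymphoblastoid line, 16 hr compound treatment at 37 C, concentration-response in qHTS format; Hill-equation AC50 values.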

Chain of Estrogen receptor (Homo sapiens) (P03372 whole entry, looked up): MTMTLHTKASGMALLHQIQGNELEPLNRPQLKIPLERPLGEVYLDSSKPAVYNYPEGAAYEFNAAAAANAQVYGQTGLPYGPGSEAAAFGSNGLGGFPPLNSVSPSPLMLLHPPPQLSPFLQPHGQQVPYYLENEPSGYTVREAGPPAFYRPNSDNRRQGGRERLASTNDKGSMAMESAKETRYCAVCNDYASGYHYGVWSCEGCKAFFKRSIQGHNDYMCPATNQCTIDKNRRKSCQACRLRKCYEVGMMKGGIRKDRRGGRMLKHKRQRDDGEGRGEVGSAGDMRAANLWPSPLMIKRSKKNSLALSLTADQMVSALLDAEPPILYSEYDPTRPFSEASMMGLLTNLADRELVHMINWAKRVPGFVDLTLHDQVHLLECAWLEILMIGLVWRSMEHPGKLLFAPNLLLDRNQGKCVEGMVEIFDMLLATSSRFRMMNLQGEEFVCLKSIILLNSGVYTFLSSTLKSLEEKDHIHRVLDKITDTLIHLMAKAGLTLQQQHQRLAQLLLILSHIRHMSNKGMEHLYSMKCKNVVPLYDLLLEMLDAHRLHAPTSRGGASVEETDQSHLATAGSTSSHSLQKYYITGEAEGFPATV
Chain of Glucocorticoid receptor (Homo sapiens) (P04150 whole entry, looked up): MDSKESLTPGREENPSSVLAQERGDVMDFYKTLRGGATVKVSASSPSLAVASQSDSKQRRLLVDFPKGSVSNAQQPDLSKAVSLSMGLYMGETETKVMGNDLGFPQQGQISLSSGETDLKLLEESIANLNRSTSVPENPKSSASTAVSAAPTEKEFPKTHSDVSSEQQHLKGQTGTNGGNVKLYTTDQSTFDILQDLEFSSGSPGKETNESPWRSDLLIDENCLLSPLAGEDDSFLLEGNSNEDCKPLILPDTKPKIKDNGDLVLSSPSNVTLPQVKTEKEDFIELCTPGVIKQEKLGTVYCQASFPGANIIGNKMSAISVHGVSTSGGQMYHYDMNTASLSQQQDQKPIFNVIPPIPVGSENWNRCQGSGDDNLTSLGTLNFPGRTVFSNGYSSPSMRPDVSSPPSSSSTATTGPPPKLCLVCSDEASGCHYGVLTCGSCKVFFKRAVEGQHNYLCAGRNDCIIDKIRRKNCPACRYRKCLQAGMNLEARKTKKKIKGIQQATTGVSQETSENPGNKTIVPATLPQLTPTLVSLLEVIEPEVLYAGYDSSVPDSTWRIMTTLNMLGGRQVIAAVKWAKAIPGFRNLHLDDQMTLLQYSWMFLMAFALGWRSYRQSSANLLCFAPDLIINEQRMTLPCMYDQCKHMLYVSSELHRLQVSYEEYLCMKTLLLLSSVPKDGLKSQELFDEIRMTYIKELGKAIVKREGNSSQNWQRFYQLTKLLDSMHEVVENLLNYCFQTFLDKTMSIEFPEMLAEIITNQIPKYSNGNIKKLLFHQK
Chain of Peroxisome proliferator-activated receptor alpha (Homo sapiens) (Q07869 whole entry, looked up): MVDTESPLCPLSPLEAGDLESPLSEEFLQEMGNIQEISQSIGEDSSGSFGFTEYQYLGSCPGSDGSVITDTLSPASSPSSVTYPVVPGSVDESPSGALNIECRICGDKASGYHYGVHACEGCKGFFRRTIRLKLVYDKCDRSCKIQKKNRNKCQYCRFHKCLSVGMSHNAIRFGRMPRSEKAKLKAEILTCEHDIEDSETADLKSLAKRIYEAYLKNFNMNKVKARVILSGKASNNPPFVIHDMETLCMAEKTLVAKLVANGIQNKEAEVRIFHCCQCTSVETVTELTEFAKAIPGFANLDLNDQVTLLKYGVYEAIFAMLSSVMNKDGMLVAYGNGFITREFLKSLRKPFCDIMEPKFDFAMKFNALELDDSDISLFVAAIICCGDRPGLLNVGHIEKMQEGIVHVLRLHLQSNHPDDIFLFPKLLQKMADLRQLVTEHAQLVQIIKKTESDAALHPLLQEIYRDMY
Chain of Cytochrome P450 3A4 (Homo sapiens) (P08684 whole entry, looked up): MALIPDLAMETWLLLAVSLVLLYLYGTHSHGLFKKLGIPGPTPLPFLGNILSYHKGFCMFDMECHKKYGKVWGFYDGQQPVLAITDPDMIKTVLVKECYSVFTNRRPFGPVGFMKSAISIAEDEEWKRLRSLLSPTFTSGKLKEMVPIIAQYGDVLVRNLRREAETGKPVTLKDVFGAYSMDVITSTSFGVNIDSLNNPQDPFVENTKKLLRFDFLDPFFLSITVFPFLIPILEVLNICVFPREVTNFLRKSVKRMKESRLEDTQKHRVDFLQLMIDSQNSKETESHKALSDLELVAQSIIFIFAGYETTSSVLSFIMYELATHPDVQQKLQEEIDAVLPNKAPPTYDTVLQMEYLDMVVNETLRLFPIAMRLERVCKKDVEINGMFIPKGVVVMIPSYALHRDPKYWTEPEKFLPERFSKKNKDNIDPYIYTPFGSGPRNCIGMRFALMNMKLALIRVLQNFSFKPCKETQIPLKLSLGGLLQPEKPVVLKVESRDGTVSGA

C[C@@H]1CC[C@@]2(OC1)O[C@H]1[C@@H](O)[C@H]3[C@@H]4CC[C@H]5C[C@@H](O[C@@H]6O[C@H](CO)[C@H](O[C@@H]7O[C@H](CO)[C@@H](O)[C@H](O[C@@H]8OC[C@@H](O)[C@H](O)[C@H]8O)[C@H]7O[C@@H]7O[C@H](CO)[C@@H](O)[C@H](O[C@@H]8O[C@H](CO)[C@@H](O)[C@H](O)[C@H]8O)[C@H]7O)[C@H](O)[C@H]6O)[C@H](O)C[C@]5(C)[C@H]4CC[C@]3(C)[C@H]1[C@@H]2C
inactive: outcome [1] | Potency [2] | caspase-3 activation [3] -3.54% | caspase-3 activation [4] -8.63% | outcome [5]
active: Potency [6] 12.6 µM | Potency [7] 25.1 µM | Potency [8] 20 µM | Potency [9] 20 µM | Potency [10] 25.1 µM | Potency [11] 25.1 µM | Potency [12] 15.8 µM | Potency [13] 12.6 µM | Potency [14] 8.91 µM [inconclusive] | Potency [15] 26.6 µM

OC(c1ccc(Cl)cc1)(c1ccc(Cl)cc1)C(Cl)(Cl)Cl
inactive: outcome [1] | Potency [2] | outcome [5] | Potency [16] | Potency [6] | Potency [7] | Potency [8] | Potency [9] | Potency [10] | Potency [11] | Potency [12] | Potency [13] | Potency [14] | activation [17] 4.22% | Potency [15] | max response [18] -0.474%

CC(=O)[O-].CC(=O)[O-].O.O.[Cd+2]
inactive: outcome [1] | Potency [2] | caspase-3 activation [3] 0.407% | caspase-3 activation [4] 4.76% | outcome [5] | Potency [19] | Potency [16] | Potency [20] | Potency [11] | Potency [15] | max response [18] -7.81%
active: Potency [9] 39.8 µM

CC(C)CC(C)Nc1ccc(Nc2ccccc2)cc1 (centres undefined)
inactive: outcome [1] | Potency [2] | caspase-3 activation [4] 12.2% | Potency [19] | activation [17] 4.35%
active: Potency [6] 25.1 µM | Potency [7] 39.8 µM | Potency [8] 39.8 µM | Potency [9] 39.8 µM | Potency [10] 39.8 µM | Potency [11] 50.1 µM | Potency [12] 31.6 µM | Potency [13] 25.1 µM | Potency [14] 25.1 µM [inconclusive]

Clc1ccc(C(c2ccc(Cl)cc2)C(Cl)Cl)cc1
active: Potency [2] 31.6 µM | caspase-3 activation [3] 87.3% | caspase-3 activation [4] 127% | Potency [20] 15.8 µM | Potency [14] 39.8 µM [inconclusive] | Potency [15] 66.8 µM
inactive: outcome [1] | outcome [5] | Potency [6] | Potency [7] | Potency [8] | Potency [9] | Potency [10] | Potency [11] | Potency [12] | Potency [13] | activation [17] -2.1% | max response [18] 16.9%

N#CC(Cl)Cl
active: caspase-3 activation [4] 72.2% | Potency [7] 12.6 µM | Potency [8] 12.6 µM | Potency [10] 50.1 µM | Potency [11] 25.1 µM
inactive: Potency [2] | caspase-3 activation [3] 0.178% | outcome [5] | Potency [19] | Potency [16] | Potency [20] | Potency [6] | Potency [15] | max response [18] -3.95%

Reference: PubChem BioAssay (NCATS)
